# Compounds with a hit are over-represented: about 2.3% of the library has one in this group of screens.
# p53ts 39C tox: kills p53ts cells at the nonpermissive temperature | H1299-p53A138V viability at 39C, ATP luminescence, 24 h | Potency, µM (top dose mostly 46.1 µM), inactives show top-dose activity change, negative = cell killing, hits mostly cytotoxic | actives 1.5% (n = 130,000) | AID 902; also: % is scaled to controls: 0 for no effect and ±100 for the full control effect; nearly all actives have a fitted effect of over 55% in size
# p53ts 32C kill: cytotoxicity in p53ts cells at permissive temperature | H1299-p53A138V at 32C, ATP luminescence viability, 24 h | Potency, µM (top dose mostly 46.1 µM), without a hit: top-dose activity change, negative = cytotoxicity, usual class: cytotoxic | actives 0.93% (n = 130,000);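 also: 0% = DMSO and -100% = full killing by reference compound; nearly all actives have a fitted effect of over 55% in size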
#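 H1299-p53 A138V cells (temperature-sensitive p53) exposed 24 h to up to 46 uM compound at 32C, where p53 is wild-type in conformation. Viability read as ATP luminescence and normalised to DMSO and 100 uM tamoxifen. AC50 fitted with the Hill equation.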
# ERK AVP block: blocks ERK signaling stimulated by vasopressin; Potency, µM (series often up to 57.5 µM), without a hit: at the top dose activity, negative = inhibition, usual class: inhibitors; actives 0.99% (n = 72,000); HEK293-V1b, vasopressin-stimulated pERK AlphaScreen; also: % is scaled to controls: 0 for no effect and ±100 for the full control effect; nearly all actives have a fitted effect of over 55% in size
#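 HEK293 cells stably expressing V1b receptor, preincubated 30 min at 37 °C with compound, then stimulated 5 min with 25 nM vasopressin. Phospho-ERK by AlphaScreen SureFire after 5 h RT; normalized to DMSO and vasopressin; AC50 by Hill fit.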
# Imprint erasure: induces erasure of genomic imprints in mouse ES cells | AID 1948 | mouse ES Peg3-LacZ reporter, beta-gal luminescence, 40 h | Potency, µM (top dose mostly 60.7 µM), for the others: at the top dose activity change, positive = activation, hits mostly activators | actives 0.02% (n = 110,000)
#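 Imprint erasure is scored as LacZ activity from the silenced maternal Peg3 allele in feeder-free female ES cells cultured 40 h with LIF. Luminescence is normalized to in-plate negative controls and fitted to the Hill equation.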
# IkB sig inh: suppresses IkB signaling in ABC-DLBCL reporter cells | ABC-DLBCL IkBa-CBG/CBR dual luciferase ratio, 4 h; response scale: scaled: untreated 0%, proteasome inhibitor 100% | Potency, µM (series often up to 57.1 µM), for inactives: at the highest dose IkBa stabilization activation | actives 0.04% (n = 110,000); active = well fitted curve in the direction sought with a large enough effect in the signal ratio, not every such curve was filed as active; inconclusive = small, poorly fitted or top-dose-only effect, or a change in a side signal; the % refers to the signal ratio;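 also: the direction sought is a rising ratio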
#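 In this assay, an IκBα–CBG68 fusion accumulates when IKK-driven degradation is blocked; native CBR normalizes for cell number. OCI-Ly3 cells were treated 4 h with compound and doxycycline, then green and red light read after Chroma-Glo addition.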
# Numbers without * were called inactive; ? = inconclusive; / = no result shown; [ ] = another dose, or the depositor's remark. Unless noted, calls follow the shape of the dose curve; as a rule, active = well fitted curve in the direction sought with a large enough effect; inconclusive = small, poorly fitted or top-dose-only effect, or another doubt; inactive = no such curve, though single readings can be large; an effect the other way counts as inactive or inconclusive. Potency is read from the fitted curve at half-maximal effect.
SMILES,p53ts 39C tox,p53ts 32C kill,ERK AVP block,Imprint erasure,IkB sig inh
CCc1ccccc1NC(=O)Nc1cc(C(=O)NCc2cccc(F)c2)ccc1N1CCCC1,-27%,-13%,/,-15%[10.9 µM],1%
CN1CCc2cccc3c2[C@H]1Cc1ccc(O)c(O)c1-3,6.3µM*,25µM*,?,-54%,7%
CSc1nc(N2CCOCC2)c2ccccc2n1,-2%,10%,-15%,-5%,-2%
C=CCOC(=O)c1sc(NC(=O)c2ccco2)nc1C,?,10µM*,8%,-66%,6%
CC(C)(C)c1ccc(-c2nc(SCCCOc3ccccc3)n3[nH]c(=O)cc3n2)cc1,20µM*,7%,/,-4%[10.9 µM],?
Cc1nc2c(C(=O)NCc3ccccc3)cnn2c(C)c1Cc1ccc(F)cc1,?,-3%,/,-20%[10.9 µM],2%
CC(=O)Nc1cccc(OCC(O)Cn2c(C)nc3ccccc32)c1 (stereo not drawn),2%,1%,/,/,/
O=C(CC1(O)C(=O)N(Cc2ccccc2)c2ccc(Br)cc21)c1ccccc1 (stereo not drawn),16µM*,?,/,-4%[10.9 µM],?
[Cu].[NH-][C@H](CC(=O)O)C(=O)O.[NH-][C@H](CC(=O)O)C(=O)O,12%[9.22 µM],-4%[9.22 µM],0%[11.5 µM],-1%[10.9 µM],0%[11.4 µM]
O=C(O)[C@@H]1[C@@H]2C[C@@H]3[C@@H](OC(=O)[C@@H]31)[C@H]2Br,2%[9.22 µM],-6%[9.22 µM],-10%[11.5 µM],6%[10.9 µM],0%[11.4 µM]
CN(C)CCN(c1ccccn1)c1ccccn1,3%[9.22 µM],0%[9.22 µM],5%[11.5 µM],-3%[10.9 µM],0%[11.4 µM]
O=C(Nc1ccc(N2CCOCC2)cc1)c1ccncc1,11%,-7%,/,/,/
COCCNc1nc(-c2ccc(N(C)C)cc2)nc2ccccc12,10µM*,13µM*,-3%,-28%,-5%[11.4 µM]
CCCN(CCC)CCCNC(=O)C1CCN(c2nc3ccc(CC)cc3s2)CC1,?,13µM*,/,15%[10.9 µM],?
Cc1nc2cccc([N+](=O)[O-])c2n1CCCN(C)C,5%[9.22 µM],-1%[9.22 µM],0%[11.5 µM],-22%[10.9 µM],-1%[11.4 µM]
O=C(O)/C=C\C(=O)Nc1cccc2c1-c1ccccc1C2=O,0%[9.22 µM],5%[9.22 µM],-25%[11.5 µM],-11%[10.9 µM],1%[11.4 µM]
O=C(O)CNC(=O)c1ccc([N+](=O)[O-])cc1,6%,10%[1.84 µM],10%,-1%,-1%
COc1ccc2c(c1)[C@]1(C)CCC[C@](C)(CO)[C@@H]1CC2,/,/,/,/,3%[11.4 µM]
COc1ccc(CCn2c(C)cc(C(=O)CSc3nnc(N)s3)c2C)cc1,-26%,-22%,20µM*,-16%,?
COc1ccc(CC(=O)Nc2cccc(C(=O)O)c2C)cc1,5%,3%,-17%,-19%,1%
COc1cccc(NC(CNS(=O)(=O)c2ccc(Cl)cc2)c2ccccc2)c1 (stereo not drawn),13µM*,?,/,2%[10.9 µM],0%
N#Cc1c(C(F)(F)F)cc(-c2cccs2)nc1SCC(=O)Nc1cccc(Br)c1,13µM*,-15%,/,-3%[10.9 µM],?
COc1ccc(-n2c(/C=C/c3cccc(C(F)(F)F)c3)nc3ccccc3c2=O)cc1Cl,-6%,-4%,/,-11%[10.9 µM],?
Cc1ccccc1OCCCN1C(=O)C(=O)c2cccc(C)c21,-19%,-19%,-14%,-29%,?
CC(C)(C)c1c2c(c(C(C)(C)C)c3c1OCN(Cc1ccccc1)C3)OCN(Cc1ccccc1)C2,-2%[9.22 µM],-5%[9.22 µM],8%[11.5 µM],-4%[10.9 µM],0%[11.4 µM]
SMILES,p53ts 39C tox,p53ts 32C kill,ERK AVP block,Imprint erasure,IkB sig inh
COC(=O)C/C=C\[C@@H](C)[C@@H](CO)NS(=O)(=O)c1ccc(C)cc1,-1%[9.22 µM],10%[9.22 µM],10%[11.5 µM],/,/
N#CC(C#N)=c1ccc2c(c1)NC1(CCCCC1)N=2,-24%,-22%,16µM*,-37%,?
CC(=O)c1cccc(NC(=O)c2sc3nc4c(cc3c2N)CCCC4)c1,13µM*,?,/,-15%[10.9 µM],?
COc1ccc(CNc2ncnc3c2cnn3-c2ccc(C)c(C)c2)cc1,-25%,-4%,/,-12%[10.9 µM],-1%
CN(C)c1ccc2nc3ccc(=[N+](C)C)cc-3sc2c1,3.2µM*,-5%[1.84 µM],128%,-38%,0%
COC(=O)Cc1ccc(NC(=O)c2ccc(Br)o2)cc1,?,-28%,-15%,-75%,0%
COc1cccc(NC(=O)Nc2ccc3nc(N4CCN(C)CC4)cc(C)c3c2)c1,-15%,-22%,/,-18%[10.9 µM],?
O=C1c2ccccc2-c2onc3ccc(NCCCn4ccnc4)c1c23,?,-28%,16µM*,-32%,-2%
CN1C=CC(=C2C(=O)c3ccccc3C2=O)C=C1,10µM*,13µM*,-18%,-88%,0%
COc1ccccc1C[C@@H](Cc1nc2ccccc2[nH]1)c1nc2ccccc2[nH]1,/,/,/,/,1%[11.4 µM]
Cc1cnc(CNc2nc(-c3ccc(N(C)C)cc3)nc3ccccc23)cn1,10µM*,10µM*,16%,/,0%[11.4 µM]
CC(C)c1ccc(Cn2ccc3c4c(N)nc(NC5CC5)nc4ccc32)cc1,32µM*,?,-12%,-26%,0%
COc1ccc(-n2ncc3c(NC(C)(C)CO)ncnc32)cc1,10µM*,13µM*,/,-17%[10.9 µM],-2%
Cc1ccc(NC(CNS(=O)(=O)c2ccc(Cl)cc2)c2ccccc2)cc1 (stereo not drawn),?,?,/,-5%[10.9 µM],1%
Fc1ccc(-n2ncc3c(N4CCCCCC4)ncnc32)cc1,5µM*,?,/,-24%[10.9 µM],0%
Nn1c(COc2ccccc2)nnc1SC(F)F,0%,6%,-10%,4µM*,-1%
CCN(c1ccccc1)S(=O)(=O)c1ccc(NC(=O)c2nc(S(C)(=O)=O)ncc2Cl)cc1,3.2µM*,?,/,-39%[10.9 µM],-2%
CCN(CC)c1ccc2cc(-c3nc4ccccc4n3C)c(=O)oc2c1,-14%,-12%,2%,-23%,1%
c1cn2c(NC3CCCC3)c(-c3ccc(N4CCOCC4)cc3)nc2cn1,16µM*,10µM*,/,-9%,0%
Cc1ccc(NC(=O)C2CCN(S(=O)(=O)c3cccc4cccnc34)CC2)nc1,-8%,-17%,32µM*,6%,?
O=C(CSc1nc2ccccc2[nH]1)NCc1ccc2c(c1)OCO2,-6%,/,/,/,/
O[C@@H](c1cc(-c2ccc(Cl)cc2)nc2ccccc12)[C@@H]1CCCCN1,-16%[9.22 µM],6%[9.22 µM],-3%[11.5 µM],/,2%[11.4 µM]
CCc1nc(SCC(=O)N2CCN(C(=O)c3ccco3)CC2)c2c3c(sc2n1)CCCC3,?,8%,20µM*,1%,?

# Source: PubChem
